# Compound activity: PubChem, Sanford-Burnham Center for Chemical Genomics
# NadD inh = inhibitors of S. aureus NadD, primary screen, biochemical, colorimetric, uHTS | purified NadD enzyme, colorimetric absorbance read-out | Nicotinate-nucleotide adenylyltransferase NadD (Staphylococcus aureus N315) | inhibition, % at 20 µM | actives 0.78% (n = 360,000); in the data active = inhibition above about 26%
# APOBEC3A inh = APOBEC3A ssDNA deaminase inhibitors, primary screen, selectivity assay for APOBEC3G inhibitor project, biochemical, FAM/TAMRA oligo cleavage fluorescence | recombinant A3A, FAM/TAMRA ssDNA deamination fluorescence | AID 493011, 2011 | inhibition, % at 20 µM | actives 0.41% (n = 330,000);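 active = at least 40% inhibition at 20 µM here, with at most 30% in a related deaminase screen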;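 also: plate controls were A3A with DMSO for no effect and wells lacking A3A enzyme for full effect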
# A3G deaminase = APOBEC3G DNA deaminase inhibitors, primary screen, biochemical, fluorescence, single-stranded DNA substrate, uHTS; recombinant A3G, ssDNA deamination FAM/TAMRA fluorescence; AID 493012, 2011; actives 0.28% (n = 330,000); inhibition, % at 20 µM; DNA dC->dU-editing enzyme APOBEC-3G (Homo sapiens), Q9HC16;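 active = inhibition of at least 40% at 20 µM, with no more than 30% in the related APOBEC3A deaminase screen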;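 also: plate controls were DMSO wells with A3G for no effect and wells lacking A3G enzyme for full effect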
# Target sequence (Q9HC16 whole entry, looked up): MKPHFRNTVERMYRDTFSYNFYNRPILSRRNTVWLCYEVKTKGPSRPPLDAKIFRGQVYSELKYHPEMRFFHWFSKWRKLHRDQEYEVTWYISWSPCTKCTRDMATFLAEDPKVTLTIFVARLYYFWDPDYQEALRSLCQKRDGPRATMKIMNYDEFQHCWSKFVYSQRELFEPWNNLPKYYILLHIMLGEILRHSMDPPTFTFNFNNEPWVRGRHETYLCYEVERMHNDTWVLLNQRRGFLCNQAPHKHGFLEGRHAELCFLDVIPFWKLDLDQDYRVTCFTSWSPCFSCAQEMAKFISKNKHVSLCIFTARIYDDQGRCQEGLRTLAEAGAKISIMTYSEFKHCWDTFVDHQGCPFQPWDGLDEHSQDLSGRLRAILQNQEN
# PfGluPho inh = PfG6PD enzyme inhibitors, primary screen, biochemical, fluorescence intensity, uHTS; AID 504690, 2011; actives 0.78% (n = 350,000); PfGluPho enzyme, NADPH resazurin-diaphorase fluorescence; inhibition, % at 20 µM;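 active = inhibition reaching at least a set limit at 20 µM in the primary screen, cut at about 59% in these data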;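 also: 0% = DMSO wells with substrate and 100% = DMSO wells lacking glucose-6-phosphate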
# TAG inh = inhibitors of triacylglycerol accumulation, primary screen, cell-based, uHTS, fluorescence, H9c2. H9c2 cells, Nile Red lipid (TAG) fluorescence; cells loaded with 200 µM oleic acid. inhibition, % at 12.5 µM. actives 0.66% (n = 230,000). AID 651582, 2012;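 active = pattern-corrected inhibition of lipid staining of at least 50% with the nuclear-stain viability signal not falling by more than 50%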;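 also: 0% = DMSO wells and 100% = triacsin C control wells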
# H9c2 protect = cardioprotection against H2O2-induced cell death, primary screen, uHTS, H9c2 cells, ATPLite luminescence. H9c2 cardiomyocytes, H2O2 injury protection, 2 h. protection from H2O2 cell death, % at 20 µM. actives 0.63% (n = 360,000). AID 588492, 2011;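 active = compounds giving at least 50% protection of heart cells from peroxide-induced death in the single-dose screen, raw or plate-pattern-corrected value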;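 also: 0% = DMSO wells with peroxide and 100% = DMSO wells without peroxide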
# Starred values were filed as active, the others as inactive; · = no result given. In the library only some 2.9% were active in any assay of this set; here they are far more common.
SMILES,NadD inh,APOBEC3A inh,A3G deaminase,PfGluPho inh,TAG inh,H9c2 protect
COC(=O)c1cc2c(C)cc3ccc(C)cn3c-2c1C(=O)OC,-1,-3,0,-1,0,12
CC(NC(=O)c1cc2cc([N+](=O)[O-])ccc2oc1=O)C1CCCO1 (stereo not drawn),1,-1,-4,-10,6,4
CC1CCN(C(=O)CN2C(=O)C(C)(C)Oc3ccc(C(=O)NC(C)C)cc32)CC1,-1,1,-5,-1,·,1
CN(C(=S)Nc1ccccc1)c1ccccc1,-4,1,-1,4,·,-5
O=C(O)c1cccc2cccc(-c3c4ccc(=O)c(O)c-4oc4c(O)c(O)ccc34)c12,83*,·,·,51,4,-6
CC(C)C[C@H]1CNC(=O)C(=O)N1CC1CCN(CCc2ccc(-c3ccccc3)cc2)CC1,3,·,·,2,11,3
CCOC(=O)C1=C(C)NC(C)=C(C(=O)OCCNC(=O)c2cccnc2)C1c1cccc([N+](=O)[O-])c1 (stereo not drawn),-2,-3,-8,10,·,69*
COc1ccc(N(CC(=O)Nc2ccc3c(c2)OCO3)S(=O)(=O)c2ccccc2)c(OC)c1,-10,-4,-5,-4,30,54*
Oc1ccccc1O,-2,-1,-8,8,25,66*
COc1ccc(/C=C/C(=O)c2ccc([N+](=O)[O-])o2)cc1OC,·,-2,-3,77*,·,·
COc1ccc(-c2n[nH]c(=S)n2/N=C/c2cccn2C)cc1,1,-4,37,30,10,3
CCCCn1c(N)c(N(CC(C)C)C(=O)C2CCN(S(=O)(=O)c3ccc(Cl)cc3)CC2)c(=O)[nH]c1=O,0,2,-2,-16,-15,-1
COc1ccc(Cl)cc1N(C(=O)c1ccco1)C(C(=O)NC1CCCC1)c1ccncc1 (stereo not drawn),1,-2,-7,-3,·,-4
CC1(C)C(C(=O)OCC(Cl)(Cl)Cl)N2C(=O)C(NC(=O)Cc3ccccc3)C2S1=O (stereo not drawn),-8,-8,-5,20,·,3
COc1ccc(CCNC(=O)CNCCc2ccc(F)cc2)cc1,-9,2,-4,1,·,2
Cn1nnnc1Sc1ncnc2scc(-c3ccc(Br)cc3)c12,0,-2,-5,0,58*,-8
COc1ccc(OCC(O)Cn2c(Br)nc3c2c(=O)[nH]c(=O)n3C)cc1 (stereo not drawn),5,-3,-4,-5,·,54*
CCNc1ccc(Br)cc(C(=O)/C=C/c2c(Cl)cccc2Cl)c1=O,56*,24,16,29,·,2
O=C(CSc1nc2ccccc2c(=O)[nH]1)N1CCCCC1,-5,-1,-1,-10,18,71*
CN1CCC(N(C)C(=O)CCc2nc3ccccc3c(=O)[nH]2)CC1,-5,3,-2,4,·,78*
CN(C)c1ccc(C(C(=O)NCC2CCCO2)N(Cc2ccco2)C(=O)c2snc(C(N)=O)c2N)cc1 (stereo not drawn),-6,-5,-7,7,·,52*
CCOC(=O)c1nn(-c2cccc(OC)c2)c2nc(Nc3ccccc3)cc(=O)n12,-20,-3,-7,-1,·,52*
Cc1ccc(N(CCC#N)C(=O)CSc2nc3ccccc3c(=O)[nH]2)cc1,-6,0,-7,11,7,80*
CC(NC(=O)C1CCN(S(=O)(=O)c2ccc3c(c2)NC(=O)CO3)CC1)c1ccccc1 (stereo not drawn),9,1,1,3,·,0
O=C1/C(=C\c2cccc([N+](=O)[O-])c2O)SC(=S)N1Cc1ccccc1,11,·,·,-4,·,-17
CCN(CC)C(=O)CSc1nc2sc(C)c(C)c2c(=O)[nH]1,-1,-1,-9,-3,11,44
Cc1ccc(NC(=O)C2(C)CCN2C(=O)C2CCCCC2)cc1C (stereo not drawn),-5,·,·,·,2,-7
